Source: publication PMC11062922 (Nature Chemical Biology, 2023)
Read-outs that look alike come from different tables or passages of the source.

How the values were obtained:
NTRK1 = settings: read-out: apparent Kd, n = 1
NUAK2 = settings: read-out: apparent Kd, n = 1
[1] = compound concentrations:100 nM and 1000 nM (sheet 'Lestaurtinib' of Supplementary Table 1),run:Lestaurtinib_02765_R2,Plate:MR026
[2] = compound concentrations:100 nM and 1000 nM (sheet 'Lestaurtinib' of Supplementary Table 1),run:Lestaurtinib_02766_R2,Plate:MR027
[3] = compound concentrations:100 nM and 1000 nM (sheet 'Lestaurtinib' of Supplementary Table 1),run:Lestaurtinib_02768_R1,Plate:MR028
[4] = compound concentrations:100 nM and 1000 nM (sheet 'Lestaurtinib' of Supplementary Table 1),run:Lestaurtinib_02768_R2,Plate:MR028
[5] = compound concentrations:100 nM and 1000 nM (sheet 'Lestaurtinib' of Supplementary Table 1),run:Lestaurtinib_02795_R1,Plate:MR022
[6] = compound concentrations:100 nM and 1000 nM (sheet 'Lestaurtinib' of Supplementary Table 1),run:Lestaurtinib_02795_R2,Plate:MR022
[7] = compound concentrations:100 nM and 1000 nM (sheet 'Lestaurtinib' of Supplementary Table 1),run:Lestaurtinib_02802_R3,Plate:MR029
[8] = compound concentrations:100 nM and 1000 nM (sheet 'Lestaurtinib' of Supplementary Table 1),run:Lestaurtinib_02896_R2,Plate:MR030

Substance Lestaurtinib has a potency estimated from few doses (NTRK1; compound concentrations:100 nM and 1000 nM (sheet 'Lestaurtinib' of Supplementary Table 1),run:Lestaurtinib_02748_R2,Plate:MR024) of 951 nM, a potency estimated from few doses (NTRK1; compound concentrations:100 nM and 1000 nM (sheet 'Lestaurtinib' of Supplementary Table 1),run:Lestaurtinib_02752_R1,Plate:MR025) of 2130 nM and a potency estimated from few doses (NTRK1; [1]) of 528 nM. It also gave a potency estimated from few doses (NTRK1; [2]) of 1650 nM, a potency estimated from few doses (NTRK1; compound concentrations:100 nM and 1000 nM (sheet 'Lestaurtinib' of Supplementary Table 1),run:Lestaurtinib_02766_R3,Plate:MR027) of 1440 nM and a potency estimated from few doses (NTRK1; [3]) of 628 nM. It also gave a potency estimated from few doses (NTRK1; [4]) of 897 nM, a potency estimated from few doses (NTRK1; [5]) of 852 nM and a potency estimated from few doses (NTRK1; [6]) of 1240 nM. For the same substance, the potency estimated from few doses (NTRK1; compound concentrations:100 nM and 1000 nM (sheet 'Lestaurtinib' of Supplementary Table 1),run:Lestaurtinib_02802_R1,Plate:MR029) was 896 nM, the potency estimated from few doses (NTRK1; [7]) was 943 nM and the potency estimated from few doses (NTRK1; [8]) was 935 nM. It also gave a potency estimated from few doses (NTRK1; compound concentrations:100 nM and 1000 nM (sheet 'Lestaurtinib' of Supplementary Table 1),run:Lestaurtinib_03172_R1,Plate:MR031) of 1440 nM, a potency estimated from few doses (NTRK1; compound concentrations:100 nM and 1000 nM (sheet 'Lestaurtinib' of Supplementary Table 1),run:Lestaurtinib_03172_R2,Plate:MR031) of 662 nM and a potency estimated from few doses (NTRK1; compound concentrations:100 nM and 1000 nM (sheet 'Lestaurtinib' of Supplementary Table 1),run:Lestaurtinib_03260_R1,Plate:MR033) of 898 nM. For the same substance, the potency estimated from few doses (NTRK1; compound concentrations:100 nM and 1000 nM (sheet 'Lestaurtinib' of Supplementary Table 1),run:Lestaurtinib_03260_R2,Plate:MR033) was 635 nM, the potency estimated from few doses (NUAK2; compound concentrations:100 nM and 1000 nM (sheet 'Lestaurtinib' of Supplementary Table 1),run:Lestaurtinib_02339_R1,Plate:MR001) was 489 nM and the potency estimated from few doses (NUAK2; compound concentrations:100 nM and 1000 nM (sheet 'Lestaurtinib' of Supplementary Table 1),run:Lestaurtinib_02339_R2,Plate:MR001) was 23.7 nM. The potency estimated from few doses (NUAK2; compound concentrations:100 nM and 1000 nM (sheet 'Lestaurtinib' of Supplementary Table 1),run:Lestaurtinib_02339_R3,Plate:MR001) was 373 nM, the potency estimated from few doses (NUAK2; compound concentrations:100 nM and 1000 nM (sheet 'Lestaurtinib' of Supplementary Table 1),run:Lestaurtinib_02364_R3,Plate:MR002) was 260 nM and the potency estimated from few doses (NUAK2; compound concentrations:100 nM and 1000 nM (sheet 'Lestaurtinib' of Supplementary Table 1),run:Lestaurtinib_02367_R1,Plate:MR003) was 873 nM. For the same substance, the potency estimated from few doses (NUAK2; compound concentrations:100 nM and 1000 nM (sheet 'Lestaurtinib' of Supplementary Table 1),run:Lestaurtinib_02367_R2,Plate:MR003) was 382 nM, the potency estimated from few doses (NUAK2; compound concentrations:100 nM and 1000 nM (sheet 'Lestaurtinib' of Supplementary Table 1),run:Lestaurtinib_02381_R1,Plate:MR004) was 394 nM and the potency estimated from few doses (NUAK2; compound concentrations:100 nM and 1000 nM (sheet 'Lestaurtinib' of Supplementary Table 1),run:Lestaurtinib_02381_R2,Plate:MR004) was 113 nM. It also gave a potency estimated from few doses (NUAK2; compound concentrations:100 nM and 1000 nM (sheet 'Lestaurtinib' of Supplementary Table 1),run:Lestaurtinib_02407_R2,Plate:MR005) of 70.6 nM, a potency estimated from few doses (NUAK2; compound concentrations:100 nM and 1000 nM (sheet 'Lestaurtinib' of Supplementary Table 1),run:Lestaurtinib_02422_R1,Plate:MR006) of 77.8 nM and a potency estimated from few doses (NUAK2; compound concentrations:100 nM and 1000 nM (sheet 'Lestaurtinib' of Supplementary Table 1),run:Lestaurtinib_02422_R2,Plate:MR006) of 44.9 nM. The potency estimated from few doses (NUAK2; compound concentrations:100 nM and 1000 nM (sheet 'Lestaurtinib' of Supplementary Table 1),run:Lestaurtinib_02437_R1,Plate:MR007) was 140 nM, the potency estimated from few doses (NUAK2; compound concentrations:100 nM and 1000 nM (sheet 'Lestaurtinib' of Supplementary Table 1),run:Lestaurtinib_02438_R1,Plate:MR008) was 22.1 nM and the potency estimated from few doses (NUAK2; compound concentrations:100 nM and 1000 nM (sheet 'Lestaurtinib' of Supplementary Table 1),run:Lestaurtinib_02443_R1,Plate:MR009) was 70 nM. For the same substance, the potency estimated from few doses (NUAK2; compound concentrations:100 nM and 1000 nM (sheet 'Lestaurtinib' of Supplementary Table 1),run:Lestaurtinib_02443_R2,Plate:MR009) was 75.5 nM, the potency estimated from few doses (NUAK2; compound concentrations:100 nM and 1000 nM (sheet 'Lestaurtinib' of Supplementary Table 1),run:Lestaurtinib_02443_R3,Plate:MR009) was 696 nM and the potency estimated from few doses (NUAK2; compound concentrations:100 nM and 1000 nM (sheet 'Lestaurtinib' of Supplementary Table 1),run:Lestaurtinib_02473_R2,Plate:MR010) was 100 nM. It also gave a potency estimated from few doses (NUAK2; compound concentrations:100 nM and 1000 nM (sheet 'Lestaurtinib' of Supplementary Table 1),run:Lestaurtinib_02473_R3,Plate:MR010) of 53.1 nM, a potency estimated from few doses (NUAK2; compound concentrations:100 nM and 1000 nM (sheet 'Lestaurtinib' of Supplementary Table 1),run:Lestaurtinib_02482_R1,Plate:MR011) of 165 nM and a potency estimated from few doses (NUAK2; compound concentrations:100 nM and 1000 nM (sheet 'Lestaurtinib' of Supplementary Table 1),run:Lestaurtinib_02482_R2,Plate:MR011) of 98 nM. For the same substance, the potency estimated from few doses (NUAK2; compound concentrations:100 nM and 1000 nM (sheet 'Lestaurtinib' of Supplementary Table 1),run:Lestaurtinib_02482_R3,Plate:MR011) was 133 nM, the potency estimated from few doses (NUAK2; compound concentrations:100 nM and 1000 nM (sheet 'Lestaurtinib' of Supplementary Table 1),run:Lestaurtinib_02487_R1,Plate:MR012) was 87.5 nM and the potency estimated from few doses (NUAK2; compound concentrations:100 nM and 1000 nM (sheet 'Lestaurtinib' of Supplementary Table 1),run:Lestaurtinib_02487_R2,Plate:MR012) was 208 nM. It also gave a potency estimated from few doses (NUAK2; compound concentrations:100 nM and 1000 nM (sheet 'Lestaurtinib' of Supplementary Table 1),run:Lestaurtinib_02487_R3,Plate:MR012) of 85.6 nM, a potency estimated from few doses (NUAK2; compound concentrations:100 nM and 1000 nM (sheet 'Lestaurtinib' of Supplementary Table 1),run:Lestaurtinib_02496_R1,Plate:MR013) of 931 nM and a potency estimated from few doses (NUAK2; compound concentrations:100 nM and 1000 nM (sheet 'Lestaurtinib' of Supplementary Table 1),run:Lestaurtinib_02496_R3,Plate:MR013) of 50.7 nM. The potency estimated from few doses (NUAK2; compound concentrations:100 nM and 1000 nM (sheet 'Lestaurtinib' of Supplementary Table 1),run:Lestaurtinib_02566_R3,Plate:MR014) was 517 nM, the potency estimated from few doses (NUAK2; compound concentrations:100 nM and 1000 nM (sheet 'Lestaurtinib' of Supplementary Table 1),run:Lestaurtinib_02572_R1,Plate:MR015) was 368 nM and the potency estimated from few doses (NUAK2; compound concentrations:100 nM and 1000 nM (sheet 'Lestaurtinib' of Supplementary Table 1),run:Lestaurtinib_02572_R2,Plate:MR015) was 96.7 nM. For the same substance, the potency estimated from few doses (NUAK2; compound concentrations:100 nM and 1000 nM (sheet 'Lestaurtinib' of Supplementary Table 1),run:Lestaurtinib_02584_R1,Plate:MR017) was 207 nM, the potency estimated from few doses (NUAK2; compound concentrations:100 nM and 1000 nM (sheet 'Lestaurtinib' of Supplementary Table 1),run:Lestaurtinib_02584_R3,Plate:MR017) was 259 nM and the potency estimated from few doses (NUAK2; compound concentrations:100 nM and 1000 nM (sheet 'Lestaurtinib' of Supplementary Table 1),run:Lestaurtinib_02601_R3,Plate:MR018) was 396 nM. For the same substance, the potency estimated from few doses (NUAK2; compound concentrations:100 nM and 1000 nM (sheet 'Lestaurtinib' of Supplementary Table 1),run:Lestaurtinib_02606_R1,Plate:MR019) was 140 nM, the potency estimated from few doses (NUAK2; compound concentrations:100 nM and 1000 nM (sheet 'Lestaurtinib' of Supplementary Table 1),run:Lestaurtinib_02606_R2,Plate:MR019) was 121 nM and the potency estimated from few doses (NUAK2; compound concentrations:100 nM and 1000 nM (sheet 'Lestaurtinib' of Supplementary Table 1),run:Lestaurtinib_02606_R3,Plate:MR019) was 154 nM. For the same substance, the potency estimated from few doses (NUAK2; compound concentrations:100 nM and 1000 nM (sheet 'Lestaurtinib' of Supplementary Table 1),run:Lestaurtinib_02624_R1,Plate:MR020) was 92.2 nM, the potency estimated from few doses (NUAK2; compound concentrations:100 nM and 1000 nM (sheet 'Lestaurtinib' of Supplementary Table 1),run:Lestaurtinib_02624_R2,Plate:MR020) was 93.3 nM and the potency estimated from few doses (NUAK2; compound concentrations:100 nM and 1000 nM (sheet 'Lestaurtinib' of Supplementary Table 1),run:Lestaurtinib_02624_R3,Plate:MR020) was 72.9 nM. For the same substance, the potency estimated from few doses (NUAK2; compound concentrations:100 nM and 1000 nM (sheet 'Lestaurtinib' of Supplementary Table 1),run:Lestaurtinib_02741_R1,Plate:MR023) was 140 nM, the potency estimated from few doses (NUAK2; compound concentrations:100 nM and 1000 nM (sheet 'Lestaurtinib' of Supplementary Table 1),run:Lestaurtinib_02741_R2,Plate:MR023) was 124 nM and the potency estimated from few doses (NUAK2; compound concentrations:100 nM and 1000 nM (sheet 'Lestaurtinib' of Supplementary Table 1),run:Lestaurtinib_02741_R3,Plate:MR023) was 115 nM. The potency estimated from few doses (NUAK2; compound concentrations:100 nM and 1000 nM (sheet 'Lestaurtinib' of Supplementary Table 1),run:Lestaurtinib_02748_R3,Plate:MR024) was 59.8 nM, the potency estimated from few doses (NUAK2; compound concentrations:100 nM and 1000 nM (sheet 'Lestaurtinib' of Supplementary Table 1),run:Lestaurtinib_02752_R2,Plate:MR025) was 68.5 nM and the potency estimated from few doses (NUAK2; compound concentrations:100 nM and 1000 nM (sheet 'Lestaurtinib' of Supplementary Table 1),run:Lestaurtinib_02765_R1,Plate:MR026) was 298 nM. It also gave a potency estimated from few doses (NUAK2; [1]) of 316 nM, a potency estimated from few doses (NUAK2; compound concentrations:100 nM and 1000 nM (sheet 'Lestaurtinib' of Supplementary Table 1),run:Lestaurtinib_02765_R3,Plate:MR026) of 88.4 nM and a potency estimated from few doses (NUAK2; [2]) of 58.5 nM. It also gave a potency estimated from few doses (NUAK2; [3]) of 89.9 nM, a potency estimated from few doses (NUAK2; [4]) of 66.1 nM and a potency estimated from few doses (NUAK2; compound concentrations:100 nM and 1000 nM (sheet 'Lestaurtinib' of Supplementary Table 1),run:Lestaurtinib_02768_R3,Plate:MR028) of 146 nM. For the same substance, the potency estimated from few doses (NUAK2; [5]) was 93.4 nM, the potency estimated from few doses (NUAK2; [6]) was 95.4 nM and the potency estimated from few doses (NUAK2; compound concentrations:100 nM and 1000 nM (sheet 'Lestaurtinib' of Supplementary Table 1),run:Lestaurtinib_02795_R3,Plate:MR022) was 154 nM. For the same substance, the potency estimated from few doses (NUAK2; compound concentrations:100 nM and 1000 nM (sheet 'Lestaurtinib' of Supplementary Table 1),run:Lestaurtinib_02802_R2,Plate:MR029) was 79.5 nM, the potency estimated from few doses (NUAK2; [7]) was 69.5 nM and the potency estimated from few doses (NUAK2; compound concentrations:100 nM and 1000 nM (sheet 'Lestaurtinib' of Supplementary Table 1),run:Lestaurtinib_02896_R1,Plate:MR030) was 90.1 nM. For the same substance, the potency estimated from few doses (NUAK2; [8]) was 130 nM.
